Experimental data reported in ChEMBL document CHEMBL3988442, “University of Dundee, Small-Polar-MMV Screening Library” (2021).
Screen size: about 38,000 compounds; about 1,200 (3.2%) showed an effect of 50% or more. The median lay at about -58%. What follows is part of a selection rich in strong results, with near analogues and random picks from the rest.

These compounds were tested on Plasmodium falciparum (assay: Calibr Malaria Delayed Death Assay SOP). Conditions: concentration 4.99e-06 (unit not given; other assays of the set use mol/L).
Assay type: functional, organism-based
Design: scale not given: in the data most compounds retested in dose-response had high values

Row | Compound | Percent Effect [%]
1 | Cn1ccnc1C(=O)N[C@@H]1CN(Cc2ccc(F)cc2)[C@@H]2CCCO[C@@H]21.O=C(O)C(F)(F)F | -85.57
2 | Cc1ccc(CN2C[C@@H]3CCCO[C@@H]3[C@H](N(C)Cc3ccco3)C2)s1.O=C(O)C(F)(F)F.O=C(O)C(F)(F)F | 73.4
3 | COc1cccc2c1ccn2CCC(=O)Nc1c2c(nn1C)CSC2 | 27.59
4 | Cn1c(N2CCOCC2)nc2cc(C(=O)N3CC(O)CO3)ccc21 (configuration not stated) | -166.7
5 | CC(c1ccc(Cl)cc1)N1CCN(CCS(C)(=O)=O)CC1 (configuration not stated) | -44.52
6 | OC(CN1CCC(c2ccn[nH]2)CC1)c1ccc(F)cc1F (configuration not stated) | -72.07
7 | Cc1cccc(S(=O)(=O)NCC(C)N2CCN(C)CC2)c1Cl (configuration not stated) | 80.79
8 | Cc1c(CN2CCCCC2)c(O)n(CCCO)c(=O)c1C#N | -126.8
9 | COCCCN(CCOC)C(=O)Nc1ccc(Br)cc1 | -39.78
10 | O=C(CC1NC(N2CCc3ccccc32)=NC1=O)Nc1ccccc1 (configuration not stated) | -56.07
11 | CCC(NC(N)=O)c1ccccc1OCC(=O)N1CCCC1 (configuration not stated) | -42
12 | COC(=O)CCC(=O)N1CCC2(CN(Cc3ccccc3)C2)C1 | -61.64
13 | Cc1ccc(CN(C)C(=O)CCn2c(=O)n(C)c3ccccc32)o1 | -119.3
14 | CC(=O)NCCC(=O)NCC1(c2c(F)cccc2F)CCCC1 | -84.52
15 | Cc1cc(CNC(=O)c2ccno2)c(C)o1 | -93.35
16 | Cc1cc(CN2CCCC2)cc(Oc2ccc3c(c2)CC(CN)O3)c1 (configuration not stated) | 26.4
17 | COc1ccccc1C(=O)Nc1c(F)c(C(=O)NCCC(C)C)nn1C | -92.84
18 | CS(=O)(=O)CC(=O)N1C[C@H]2CCC[C@@]2(COCc2ccncc2)C1.O=C(O)C(F)(F)F | -43.79
19 | N#CCCN(C(=O)CN1CCCC1C1CCCCC1)c1ccccc1 (configuration not stated) | 50.3
20 | COc1ccc(C)cc1CC(=O)N1CC[C@@]2(CCCO2)[C@@H](O)C1 | -95.97
21 | c1csc(N2CCN(Cc3cc4n(n3)CCNC4)CC2)n1 | -68.56
22 | Cc1ccccc1C1(CN)CCOCC1 | 37.02
23 | CC1CCC(NC(=O)NCC(C)(C)CCS(C)(=O)=O)CC1 (configuration not stated) | -129.7
24 | CN(C)c1ncc(NC(=O)c2ccccc2C(F)(F)F)cn1 | -13.75
25 | Cc1ccc(C(=O)Cc2c(Cl)nc3n(C)c(=O)n(C)c(=O)n23)cc1 | -11.12
26 | CC(=O)N(C)C(c1cccc(F)c1)c1ccccn1 (configuration not stated) | -75.26

Row | Compound | Percent Effect [%]
27 | CCCn1ncc(CN(CCN(C)C)Cc2ccsc2)c1C | 54.25
28 | Cn1cnc(S(=O)(=O)NCCC(O)c2ccc3c(c2)OCO3)c1 (configuration not stated) | -141.1
29 | CCOC(=O)C1=NOC(Cc2cc(OC)c3c(c2)OCO3)C1 (configuration not stated) | -124.2
30 | CC(C)c1nccn1-c1cncc(C2CCCN(C3CCCCC3)C2)n1 (configuration not stated) | 18.59
31 | Cc1ccc(C)n1-c1c(C(=O)NCC(c2ccsc2)N(C)C)cnn1C (configuration not stated) | -29.69
32 | CC(C)(C)OC(=O)N1CCCN(c2nnc(Br)s2)CC1 | -110
33 | CC(C)(C)c1cnc(CN2CCC(CO)CC2)o1 | -57.31
34 | O=C(CCCNCc1ccc(Cl)c2cccnc12)NC1CC1 | 8.752
35 | O[C@H]1CC[C@@H](Cc2cc(-c3ccc(F)cc3)on2)O[C@@H]1CNCC1CC1 | 62.55
36 | CCS(=O)(=O)Nc1cnn(Cc2cccc(Cl)c2)c1 | -156.5
37 | Cn1ccnc1CN1CCCC(CCc2ccc(F)c(F)c2)C1 (configuration not stated) | 73.33
38 | O=C(N1CCCC1)N1CCC2(CCCN(CCOc3ccccc3)C2)C1.O=C(O)C(F)(F)F (configuration not stated) | -4.272
39 | O=C(Cc1csc(-c2ccco2)n1)N1CCCC1Cn1cccn1 (configuration not stated) | -188.1
40 | O=C(Cc1cccc2ccccc12)N1CCC(Nc2cccnn2)CC1 | -77.23
41 | O=c1c2ccc(Cl)cc2ncn1CCCN1CCCCC1CO (configuration not stated) | -12.14
42 | CCCc1ccc(OCCNCc2ccco2)c(OC)c1.Cl | 50.1
43 | O=C(NC1CCN(CC2CC2)C1)N1CCC(OC2CCCCC2)CC1 (configuration not stated) | 53.27
44 | CN(CCOCC(F)(F)F)CC1CCN(CCO)CC1 | 17.18
45 | O=c1n(Cc2ccccc2F)nc2ncccn12 | -19.66
46 | Cc1ccc(S(=O)(=O)N2CCC(S(C)(=O)=O)CC2)cc1C | -5.803
47 | Cc1cc(CN2CCN(Cc3cc(C#N)ccc3F)CC2)no1 | -43.24
48 | O=C1CCCN1c1cccc(CNCc2cc(F)ccc2F)c1 | -68.04
49 | O=c1[nH][nH]cc1-c1ccnc(NCCc2ccc(F)cc2)n1 | -53.75
50 | CC(Cn1cccn1)NC(=O)N(C)Cc1ccsc1 (configuration not stated) | -57.89
51 | CCC(CC)CN1CCN(CC(=O)Nc2cccc3nsnc23)CC1 | -38.36
52 | COc1ccc(NC(=O)Cn2nc(C)c(C(C)=O)c2C)cc1 | 89.56

Row | Compound | Percent Effect [%]
53 | Cc1ccc2nc(CN3CCCCC3CCN3CCOCC3)cn2c1 (configuration not stated) | 7.984
54 | CCCOC1Sc2nnc(C)n2N=C1c1ccccc1 (configuration not stated) | -105.9
55 | Fc1cccnc1N1CCCC(c2nccs2)C1 (configuration not stated) | -23.64
56 | CCN(CC)Cc1ccc(C(=O)NC2CCc3cc(Cl)ccc32)o1 (configuration not stated) | 54.73
57 | O=C(Nc1cccc2c1CCCC2)c1cccnc1N1CCCNCC1 | 53.52
58 | C[C@@H]1CN(CCC(=O)NCc2ccccc2Cl)C[C@@]1(O)C1CC1 | 46.32
59 | Cc1cccc(CSc2nnc(C)n2CC(N)=O)c1 | -106.3
60 | CN(Cc1ccco1)Cc1cncc2c1CCN(S(C)(=O)=O)C2.Cl.Cl | -71.86
61 | Cc1cc(C)n(CC2CCCN2CC(=O)N(C)CCC#N)n1 (configuration not stated) | -49.25
62 | CC(=O)NCCNC(=O)CN1CCCC1c1c(C)nn(C)c1C (configuration not stated) | -114
63 | COCC1CC2(CCN(Cc3nccs3)CC2)CN1Cc1ccccn1.O=C(O)C(F)(F)F.O=C(O)C(F)(F)F.O=C(O)C(F)(F)F (configuration not stated) | -3.583
64 | CO[C@H]1CN(C(C)C)C[C@@H]1NC(=O)Nc1ccc2oc(C)cc2c1 | -10.12
65 | Cc1nsc(N2CCCN(c3nc(C4CC4)ns3)CC2)n1 | -111.5
66 | CN(Cc1ccco1)[C@@H]1CN(Cc2cnn(C)c2)[C@@H]2CCCO[C@H]12.O=C(O)C(F)(F)F.O=C(O)C(F)(F)F | 23.66
67 | Cc1nc(N(C)C)nc(NCCc2ccccn2)c1C | -11.2
68 | COc1ccc(NC2CCCN(Cc3cnc(N(C)C)s3)C2)cc1OC (configuration not stated) | -57.98
69 | CC(C)n1ccnc1C1CCN(C(=O)c2cc[nH]n2)CC1 | -87.6
70 | CC(C)c1nccn1C1CCCN(C(=O)CCCc2ccccn2)C1 (configuration not stated) | -134.4
71 | CN1CCCN(c2ccc(F)cc2CNC(=O)c2ccsc2)CC1 | 59.32
72 | Cc1noc(Cl)c1CCC(=O)N1CCN(CC(C)(C)O)CC1 | -36.25
73 | CCN(C)S(=O)(=O)NCC1CCN(Cc2ccccc2F)C1 (configuration not stated) | 42.63
74 | Cc1ccc(N2C[C@H]3CCC[C@@H](CN(C)C)[C@H]3C2)nn1.O=C(O)C(F)(F)F | -59.72
75 | I.c1ccc(Sc2ccc3c(c2)OCO3)c(CNC2=NCCN2)c1 | 83.34
76 | C[C@@H]1CN(C(=O)C2CCS(=O)(=O)CC2)CC[C@@]1(O)C1CCOCC1 | 70.51
77 | N#Cc1ccc(C2CC(=O)Nc3c2cnn3C2CCCC2)cc1 (configuration not stated) | 52.33
78 | CC(C)(O)CSCCNC(=O)c1ccc(F)cc1Cl | -61.07

Row | Compound | Percent Effect [%]
79 | COC(=O)CN1CCN(c2nc3c(s2)c(C)nn3C)C(C)C1=O (configuration not stated) | -95.69
80 | Cc1nn(Cc2ccc(C(=O)NCCCN3CCCC3=O)o2)c(C)c1Br | -82.86
81 | Cc1nc(C2CCCN2C(=O)CCCn2cncn2)no1 (configuration not stated) | -14.54
82 | CNC(=O)CN(C(=O)c1ccc(SC)o1)c1cccc(F)c1 | -133.7
83 | Cc1ccc(CN2CC[C@H]3CO[C@H](CN(C)C)[C@H]3C2)o1 | -9.526
84 | Cl.Cl.OC(CN1CCN(Cc2cc(F)ccc2F)CC1)C1CC1 (configuration not stated) | 0.4009
85 | CCS(=O)(=O)N1CCC2(CN(C(=O)c3cn(C)cn3)C2)C1 | -95.83
86 | CC(=O)Nc1ccn(Cc2ccccc2)n1 | -105.1
87 | CCS(=O)(=O)N1CCN(CCn2cccn2)c2nc(C)ccc2C1.O=C(O)C(F)(F)F | -65.79
88 | CC(C)Cc1ncc2c(n1)CN(c1cc(NC3CC3)nc(N)n1)C2 | -26.11
89 | Cn1cccc1C(=O)N1CCCn2nc(CCC(=O)NC3CC3)cc2C1 | -14.31
90 | O=C1CCCN1CCC1CCN(C2CCCNC2)CC1 (configuration not stated) | -108.9
91 | CC(C)c1noc(C2CCN(C(=O)c3cccs3)CC2)n1 | -59
92 | Clc1cc(NCc2ncc[nH]2)nc2[nH]ccc12 | -55.12
93 | CCCn1ncc(-c2ccnc(NC3CCSC3)n2)c1C (configuration not stated) | -9.069
94 | Cc1cccc(CS(=O)(=O)NCC(O)Cc2ccccc2)c1 (configuration not stated) | -12.6
95 | c1ccc(COC2CCN(Cc3cc4n(n3)CCCNC4)CC2)nc1 | -20.17
96 | CO[C@@H]1CCN(Cc2cccc(C)n2)[C@@H]2CN(Cc3ccncc3)C[C@@H]21.O=C(O)C(F)(F)F.O=C(O)C(F)(F)F.O=C(O)C(F)(F)F.O=C(O)C(F)(F)F | 30.62
97 | c1cnc(NCc2noc3c2CN(c2cnccn2)CC3)nc1 | -103.6
98 | O=C(NC1CCCN(CCCc2ccccc2)C1)C1=CCCCC1 (configuration not stated) | -1.379
99 | CC(C)N(C)Cc1cnc2n1CCN(Cc1cccc(C#N)c1)C2 | 10.5
100 | CCN1CCC(N2C[C@@H](C(=O)O)[C@H](c3cccc(OC)c3)C2)CC1 | -103.5
101 | Cc1cccc(COC2COC3(CCN(Cc4ccoc4)CC3)C2)n1 (configuration not stated) | -18.84
102 | Cc1nc2ccnn2c(C)c1CCC(=O)N1CCN(CCO)CC1 | -40.17
